# Legend:
# Test in all cases: DAPPL (digital affinity profiling via proximity ligation, sequencing); 10 mM Tris-HCl pH 7.5, 50 mM NaCl, 1 mM DTT, 4% glycerol, room temperature, 30 min; GST-TFs on glutathione beads, 16-mer random dsDNA library, 0.1% formaldehyde crosslink after washing; high values mean tight binding
# FEV = molecular target: T1, FEV (Homo sapiens, UniProt Q99581 1-238); conditions: protein: recombinant; tags: N-terminal GST; dsDNA, one strand shown
# T1 sequence: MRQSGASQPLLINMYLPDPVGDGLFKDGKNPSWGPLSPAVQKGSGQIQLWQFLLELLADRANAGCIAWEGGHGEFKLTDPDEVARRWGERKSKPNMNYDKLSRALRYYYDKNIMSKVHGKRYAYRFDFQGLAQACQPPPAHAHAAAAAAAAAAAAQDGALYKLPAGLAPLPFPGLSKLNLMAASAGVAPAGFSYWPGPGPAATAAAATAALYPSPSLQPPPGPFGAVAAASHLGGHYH
# Outline: (§1)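 Beads coated with glutathione captured GST-fused human transcription factors that had been expressed in yeast, and the factors were then given DNA barcodes and pooled with a tag-only sample. The pools were incubated with 200 nmole of a random double-stranded 16-mer DNA library in Tris/NaCl/DTT/glycerol buffer for 30 min at room temperature, washed, crosslinked with 0.1% formaldehyde and proximity-ligated with BsaI/T4 ligase at 37 °C for 1 h. PCR amplification and Illumina NextSeq500 sequencing came last. Binding signal is each hexamer's read frequency for a factor divided by its frequency for the tag-only sample.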
# ETV5 = ETV5 (Homo sapiens, UniProt P41161 1-510); conditions: protein: recombinant; tags: N-terminal GST; dsDNA, one strand shown
# Outline: as §1
# HSF1 = HSF1 (Homo sapiens, UniProt Q00613 1-529); conditions: protein: recombinant; tags: N-terminal GST; chain copies: 3; dsDNA, one strand shown
# Outline: as §1
# SPIC = molecular target: T2, SPIC (Homo sapiens, UniProt Q8N5J4 1-248); conditions: protein: recombinant; tags: N-terminal GST; dsDNA, one strand shown
# T2 sequence: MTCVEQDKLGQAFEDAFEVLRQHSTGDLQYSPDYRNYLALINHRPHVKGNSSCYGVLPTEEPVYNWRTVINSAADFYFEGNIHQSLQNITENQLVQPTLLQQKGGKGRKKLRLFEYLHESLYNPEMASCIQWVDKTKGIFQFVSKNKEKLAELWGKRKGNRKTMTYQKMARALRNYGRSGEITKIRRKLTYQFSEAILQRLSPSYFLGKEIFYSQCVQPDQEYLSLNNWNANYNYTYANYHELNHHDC
# Outline: as §1
# ELF4 = ELF4 (Homo sapiens, UniProt Q99607 1-663); conditions: protein: recombinant; tags: N-terminal GST; dsDNA, one strand shown
# Outline: as §1
# ELK4 = molecular target: T3, ELK4 (Homo sapiens, UniProt P28324-2 1-405); conditions: protein: recombinant; tags: N-terminal GST; dsDNA, one strand shown
# T3 sequence: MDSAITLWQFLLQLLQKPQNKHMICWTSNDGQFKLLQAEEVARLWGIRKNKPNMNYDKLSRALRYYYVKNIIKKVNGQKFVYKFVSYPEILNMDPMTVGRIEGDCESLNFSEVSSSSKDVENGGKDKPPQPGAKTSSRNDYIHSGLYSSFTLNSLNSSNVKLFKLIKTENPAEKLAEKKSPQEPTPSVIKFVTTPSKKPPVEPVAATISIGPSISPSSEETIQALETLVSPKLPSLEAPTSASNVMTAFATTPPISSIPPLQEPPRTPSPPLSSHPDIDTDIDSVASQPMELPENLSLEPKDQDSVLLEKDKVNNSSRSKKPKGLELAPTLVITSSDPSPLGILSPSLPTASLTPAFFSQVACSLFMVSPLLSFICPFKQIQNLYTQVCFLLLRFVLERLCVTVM
# Outline: as §1
# ETV2 = molecular target: T4, ETV2 (Homo sapiens, UniProt O00321 1-342); conditions: protein: recombinant; tags: N-terminal GST; dsDNA, one strand shown
# T4 sequence: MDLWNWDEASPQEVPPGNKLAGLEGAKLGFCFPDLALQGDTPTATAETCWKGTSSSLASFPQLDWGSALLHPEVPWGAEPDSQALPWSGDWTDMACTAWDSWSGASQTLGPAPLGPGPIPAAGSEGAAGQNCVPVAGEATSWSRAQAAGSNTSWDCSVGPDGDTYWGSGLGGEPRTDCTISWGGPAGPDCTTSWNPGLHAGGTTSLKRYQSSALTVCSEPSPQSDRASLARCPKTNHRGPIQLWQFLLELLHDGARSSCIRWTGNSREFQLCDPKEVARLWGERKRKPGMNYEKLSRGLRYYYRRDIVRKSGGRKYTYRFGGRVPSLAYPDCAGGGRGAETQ
# Outline: as §1
# ELF3 = molecular target: T5, ELF3 (Homo sapiens, UniProt P78545 1-371); conditions: protein: recombinant; tags: N-terminal GST; dsDNA, one strand shown
# T5 sequence: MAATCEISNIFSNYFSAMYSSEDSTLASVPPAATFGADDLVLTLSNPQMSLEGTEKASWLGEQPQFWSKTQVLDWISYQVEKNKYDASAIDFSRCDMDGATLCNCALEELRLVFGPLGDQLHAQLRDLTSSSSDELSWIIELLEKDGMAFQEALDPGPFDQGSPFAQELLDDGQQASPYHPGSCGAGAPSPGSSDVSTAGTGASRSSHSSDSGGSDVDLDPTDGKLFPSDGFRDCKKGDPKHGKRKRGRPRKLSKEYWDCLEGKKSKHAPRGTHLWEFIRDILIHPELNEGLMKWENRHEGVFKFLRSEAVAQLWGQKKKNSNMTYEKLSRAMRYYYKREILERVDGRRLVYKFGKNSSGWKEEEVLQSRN
# Outline: as §1
# CRX = CRX (Homo sapiens, UniProt O43186 1-299); conditions: protein: recombinant; tags: N-terminal GST; dsDNA, one strand shown
# Outline: as §1
# ETV1 = ETV1 (Homo sapiens, UniProt P50549 1-477); conditions: protein: recombinant; tags: N-terminal GST; dsDNA, one strand shown
# Outline: as §1
# ERF = molecular target: T6, ERF (Homo sapiens, UniProt P50548 1-548); conditions: protein: recombinant; tags: N-terminal GST; dsDNA, one strand shown
# T6 sequence: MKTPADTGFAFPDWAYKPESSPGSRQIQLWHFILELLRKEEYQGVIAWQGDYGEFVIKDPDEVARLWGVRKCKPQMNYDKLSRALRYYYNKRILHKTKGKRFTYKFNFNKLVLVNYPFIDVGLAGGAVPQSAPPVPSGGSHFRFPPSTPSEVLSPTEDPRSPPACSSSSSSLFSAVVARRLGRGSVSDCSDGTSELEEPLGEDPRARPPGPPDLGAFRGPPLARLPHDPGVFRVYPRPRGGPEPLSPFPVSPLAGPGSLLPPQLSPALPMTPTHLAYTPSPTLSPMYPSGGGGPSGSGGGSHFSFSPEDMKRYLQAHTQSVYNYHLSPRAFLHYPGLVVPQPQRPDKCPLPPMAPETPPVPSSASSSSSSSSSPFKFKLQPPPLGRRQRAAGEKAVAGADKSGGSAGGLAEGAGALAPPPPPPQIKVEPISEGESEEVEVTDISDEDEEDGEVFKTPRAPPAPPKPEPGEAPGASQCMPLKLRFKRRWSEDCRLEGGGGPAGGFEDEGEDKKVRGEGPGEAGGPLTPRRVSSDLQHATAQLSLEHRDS
# Outline: as §1
# ETV3L = molecular target: T7, ETV3L (Homo sapiens, UniProt Q6ZN32 1-361); conditions: protein: recombinant; tags: N-terminal GST; dsDNA, one strand shown
# T7 sequence: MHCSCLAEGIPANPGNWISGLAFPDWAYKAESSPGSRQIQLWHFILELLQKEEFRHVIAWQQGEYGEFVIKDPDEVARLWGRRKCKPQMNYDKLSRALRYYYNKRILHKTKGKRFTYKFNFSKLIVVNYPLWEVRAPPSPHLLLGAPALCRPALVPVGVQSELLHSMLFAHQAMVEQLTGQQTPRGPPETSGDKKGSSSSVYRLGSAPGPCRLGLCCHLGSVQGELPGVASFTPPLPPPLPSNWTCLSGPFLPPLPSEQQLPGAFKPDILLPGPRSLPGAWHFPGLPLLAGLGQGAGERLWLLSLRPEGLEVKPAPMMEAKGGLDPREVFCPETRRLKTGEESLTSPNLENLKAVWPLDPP
# Outline: as §1
# ETS2 = molecular target: T8, ETS2 (Homo sapiens, UniProt P15036 1-469); conditions: protein: recombinant; tags: N-terminal GST; dsDNA, one strand shown
# T8 sequence: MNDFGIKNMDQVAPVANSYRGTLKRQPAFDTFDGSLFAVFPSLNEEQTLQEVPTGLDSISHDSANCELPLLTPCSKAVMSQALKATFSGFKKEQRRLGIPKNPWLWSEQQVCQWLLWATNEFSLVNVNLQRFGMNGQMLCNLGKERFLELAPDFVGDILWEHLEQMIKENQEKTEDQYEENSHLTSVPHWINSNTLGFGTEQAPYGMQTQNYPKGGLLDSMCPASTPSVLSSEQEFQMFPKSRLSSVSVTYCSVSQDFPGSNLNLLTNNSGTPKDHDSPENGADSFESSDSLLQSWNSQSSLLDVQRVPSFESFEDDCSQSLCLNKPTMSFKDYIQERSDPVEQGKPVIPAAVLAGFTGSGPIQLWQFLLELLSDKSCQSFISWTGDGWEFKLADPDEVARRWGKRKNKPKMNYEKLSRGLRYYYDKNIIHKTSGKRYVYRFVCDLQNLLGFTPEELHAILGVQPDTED
# Outline: as §1
# SPDEF = molecular target: T9, SPDEF (Homo sapiens, UniProt O95238 1-335); conditions: protein: recombinant; tags: N-terminal GST; dsDNA, one strand shown
# T9 sequence: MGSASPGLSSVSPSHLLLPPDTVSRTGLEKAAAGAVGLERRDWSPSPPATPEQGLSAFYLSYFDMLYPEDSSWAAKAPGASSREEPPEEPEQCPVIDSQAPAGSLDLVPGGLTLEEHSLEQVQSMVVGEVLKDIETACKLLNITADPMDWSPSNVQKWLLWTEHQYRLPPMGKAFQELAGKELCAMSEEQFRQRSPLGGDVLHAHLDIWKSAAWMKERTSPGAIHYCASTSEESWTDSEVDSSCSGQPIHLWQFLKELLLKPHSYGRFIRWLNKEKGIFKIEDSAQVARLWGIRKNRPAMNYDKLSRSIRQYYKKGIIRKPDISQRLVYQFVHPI
# Outline: as §1
# ETV7 = molecular target: T10, ETV7 (Homo sapiens, UniProt Q9Y603 1-341); conditions: protein: recombinant; tags: N-terminal GST; dsDNA, one strand shown
# T10 sequence: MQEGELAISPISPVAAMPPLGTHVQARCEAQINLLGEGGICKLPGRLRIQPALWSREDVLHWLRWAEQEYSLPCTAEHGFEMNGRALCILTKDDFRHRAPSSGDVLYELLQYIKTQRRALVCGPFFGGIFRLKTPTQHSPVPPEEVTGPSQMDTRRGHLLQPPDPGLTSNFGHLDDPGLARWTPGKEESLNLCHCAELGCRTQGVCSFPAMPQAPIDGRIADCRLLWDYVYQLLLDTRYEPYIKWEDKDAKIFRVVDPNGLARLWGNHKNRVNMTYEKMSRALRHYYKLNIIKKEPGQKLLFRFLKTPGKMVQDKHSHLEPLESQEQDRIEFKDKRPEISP
# Outline: as §1
# ELF5 = molecular target: T11, ELF5 (Homo sapiens, UniProt Q9UKW6-2 1-255); conditions: protein: recombinant; tags: N-terminal GST; dsDNA, one strand shown
# T11 sequence: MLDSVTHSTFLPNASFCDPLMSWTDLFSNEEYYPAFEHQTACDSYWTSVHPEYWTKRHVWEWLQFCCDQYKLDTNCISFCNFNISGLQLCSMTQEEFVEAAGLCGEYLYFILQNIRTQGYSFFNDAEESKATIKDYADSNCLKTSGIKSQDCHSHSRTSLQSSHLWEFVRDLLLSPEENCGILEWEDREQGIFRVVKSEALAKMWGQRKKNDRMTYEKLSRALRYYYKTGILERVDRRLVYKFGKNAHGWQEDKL
# Outline: as §1
# ETV3 = molecular target: T12, ETV3 (Homo sapiens, UniProt P41162-2 1-143); conditions: protein: recombinant; tags: N-terminal GST; dsDNA, one strand shown
# T12 sequence: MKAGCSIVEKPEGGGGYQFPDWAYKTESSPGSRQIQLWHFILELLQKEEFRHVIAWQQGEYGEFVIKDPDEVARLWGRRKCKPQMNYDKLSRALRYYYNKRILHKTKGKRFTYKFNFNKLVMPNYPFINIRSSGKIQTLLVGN
# Outline: as §1
# ETV6 = ETV6 (Homo sapiens, UniProt P41212 1-452); conditions: protein: recombinant; tags: N-terminal GST; dsDNA, one strand shown
# Outline: as §1
# ETV1, sequence (P50549 whole entry): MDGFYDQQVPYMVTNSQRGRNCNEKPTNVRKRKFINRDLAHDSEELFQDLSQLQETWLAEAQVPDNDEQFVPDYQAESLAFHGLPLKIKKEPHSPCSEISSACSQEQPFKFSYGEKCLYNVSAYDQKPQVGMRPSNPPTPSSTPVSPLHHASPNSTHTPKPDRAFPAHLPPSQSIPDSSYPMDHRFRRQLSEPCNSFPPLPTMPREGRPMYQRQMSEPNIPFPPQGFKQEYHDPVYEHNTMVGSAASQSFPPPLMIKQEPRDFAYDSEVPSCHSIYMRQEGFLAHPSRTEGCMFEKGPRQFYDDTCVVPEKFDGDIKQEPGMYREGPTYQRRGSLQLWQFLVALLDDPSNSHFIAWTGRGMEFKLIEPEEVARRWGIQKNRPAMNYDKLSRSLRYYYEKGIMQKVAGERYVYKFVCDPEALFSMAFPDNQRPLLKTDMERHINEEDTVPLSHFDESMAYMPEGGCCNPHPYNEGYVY
# ETV5, sequence (P41161 whole entry): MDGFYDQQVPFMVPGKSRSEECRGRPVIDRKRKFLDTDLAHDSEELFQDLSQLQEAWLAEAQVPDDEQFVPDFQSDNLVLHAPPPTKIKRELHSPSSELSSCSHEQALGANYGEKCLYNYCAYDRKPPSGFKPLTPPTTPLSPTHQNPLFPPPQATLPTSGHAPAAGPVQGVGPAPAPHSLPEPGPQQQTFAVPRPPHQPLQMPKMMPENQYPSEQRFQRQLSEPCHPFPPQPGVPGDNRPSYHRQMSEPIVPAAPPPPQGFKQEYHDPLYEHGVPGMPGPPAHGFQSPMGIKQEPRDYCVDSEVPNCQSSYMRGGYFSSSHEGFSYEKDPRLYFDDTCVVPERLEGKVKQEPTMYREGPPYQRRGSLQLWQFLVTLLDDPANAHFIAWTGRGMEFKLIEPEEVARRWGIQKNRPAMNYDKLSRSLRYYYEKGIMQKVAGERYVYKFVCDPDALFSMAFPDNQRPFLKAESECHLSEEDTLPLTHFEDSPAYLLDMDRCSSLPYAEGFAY
# ETV6, sequence (P41212 whole entry): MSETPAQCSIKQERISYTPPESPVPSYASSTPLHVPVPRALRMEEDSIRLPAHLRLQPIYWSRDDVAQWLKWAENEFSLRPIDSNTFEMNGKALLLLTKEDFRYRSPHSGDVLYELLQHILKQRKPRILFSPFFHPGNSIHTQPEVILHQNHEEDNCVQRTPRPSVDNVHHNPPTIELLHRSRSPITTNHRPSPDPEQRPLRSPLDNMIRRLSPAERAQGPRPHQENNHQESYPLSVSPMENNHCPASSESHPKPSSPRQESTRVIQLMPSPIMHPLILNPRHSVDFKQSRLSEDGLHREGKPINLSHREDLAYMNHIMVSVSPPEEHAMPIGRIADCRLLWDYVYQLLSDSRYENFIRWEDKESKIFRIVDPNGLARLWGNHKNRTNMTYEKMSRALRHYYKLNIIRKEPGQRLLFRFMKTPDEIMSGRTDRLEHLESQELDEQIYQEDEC
# CRX, sequence (O43186 whole entry): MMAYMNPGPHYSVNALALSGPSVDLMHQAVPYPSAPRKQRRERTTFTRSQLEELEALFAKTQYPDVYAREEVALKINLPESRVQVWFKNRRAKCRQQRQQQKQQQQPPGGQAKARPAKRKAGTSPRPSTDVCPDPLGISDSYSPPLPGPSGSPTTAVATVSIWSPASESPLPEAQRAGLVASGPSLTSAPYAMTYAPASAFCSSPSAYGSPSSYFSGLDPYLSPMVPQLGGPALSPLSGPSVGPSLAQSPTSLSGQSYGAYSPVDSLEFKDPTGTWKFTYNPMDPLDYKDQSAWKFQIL
# ELF4, sequence (Q99607 whole entry): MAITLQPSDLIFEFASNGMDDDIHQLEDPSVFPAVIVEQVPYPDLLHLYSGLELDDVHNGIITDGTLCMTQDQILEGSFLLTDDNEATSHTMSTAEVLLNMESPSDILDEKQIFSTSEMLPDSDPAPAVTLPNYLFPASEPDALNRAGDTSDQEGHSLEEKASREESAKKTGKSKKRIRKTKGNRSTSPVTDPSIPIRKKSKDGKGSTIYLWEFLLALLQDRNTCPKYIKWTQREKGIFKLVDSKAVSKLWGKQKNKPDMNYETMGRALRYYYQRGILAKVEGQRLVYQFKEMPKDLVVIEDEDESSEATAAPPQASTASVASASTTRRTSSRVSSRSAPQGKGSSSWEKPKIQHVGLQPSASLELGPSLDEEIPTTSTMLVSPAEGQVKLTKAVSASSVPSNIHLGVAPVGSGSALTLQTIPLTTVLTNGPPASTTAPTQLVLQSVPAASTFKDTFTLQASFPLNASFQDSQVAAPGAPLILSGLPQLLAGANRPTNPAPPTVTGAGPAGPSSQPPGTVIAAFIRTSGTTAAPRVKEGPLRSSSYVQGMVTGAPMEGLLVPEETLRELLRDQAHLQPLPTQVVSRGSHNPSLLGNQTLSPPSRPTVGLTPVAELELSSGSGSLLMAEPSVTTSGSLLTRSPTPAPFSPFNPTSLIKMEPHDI
# HSF1, sequence (Q00613 whole entry): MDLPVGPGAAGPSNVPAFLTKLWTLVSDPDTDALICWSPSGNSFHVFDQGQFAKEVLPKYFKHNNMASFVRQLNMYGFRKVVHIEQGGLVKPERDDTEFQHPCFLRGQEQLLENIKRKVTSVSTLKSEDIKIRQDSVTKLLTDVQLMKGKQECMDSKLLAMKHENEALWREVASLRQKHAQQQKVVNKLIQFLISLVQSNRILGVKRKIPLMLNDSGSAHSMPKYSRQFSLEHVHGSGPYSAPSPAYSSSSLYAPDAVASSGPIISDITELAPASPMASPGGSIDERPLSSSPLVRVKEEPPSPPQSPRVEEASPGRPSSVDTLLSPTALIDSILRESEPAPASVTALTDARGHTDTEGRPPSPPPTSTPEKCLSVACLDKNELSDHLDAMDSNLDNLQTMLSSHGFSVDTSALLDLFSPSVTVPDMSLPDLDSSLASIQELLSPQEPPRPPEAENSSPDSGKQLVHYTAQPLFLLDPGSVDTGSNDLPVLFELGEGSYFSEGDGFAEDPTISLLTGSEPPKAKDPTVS
sequence,measurement,setting,value
TCCCTC,binding signal,FEV,"1.56 fold enrichment (6-mer frequency, TF over GST control)"
same,binding signal,ETV5,"1.43 fold enrichment (6-mer frequency, TF over GST control)"
same,binding signal,HSF1,"1.38 fold enrichment (6-mer frequency, TF over GST control)"
same,binding signal,SPIC,"1.35 fold enrichment (6-mer frequency, TF over GST control)"
same,binding signal,ELF4,"1.7 fold enrichment (6-mer frequency, TF over GST control)"
same,binding signal,ELK4,"1.78 fold enrichment (6-mer frequency, TF over GST control)"
same,binding signal,ETV2,"1.43 fold enrichment (6-mer frequency, TF over GST control)"
same,binding signal,ELF3,"1.43 fold enrichment (6-mer frequency, TF over GST control)"
same,binding signal,CRX,"1.41 fold enrichment (6-mer frequency, TF over GST control)"
same,binding signal,ETV1,"1.43 fold enrichment (6-mer frequency, TF over GST control)"
same,binding signal,ERF,"1.46 fold enrichment (6-mer frequency, TF over GST control)"
same,binding signal,ETV3L,"1.41 fold enrichment (6-mer frequency, TF over GST control)"
same,binding signal,ETS2,"1.49 fold enrichment (6-mer frequency, TF over GST control)"
same,binding signal,SPDEF,"1.4 fold enrichment (6-mer frequency, TF over GST control)"
same,binding signal,ETV7,"1.4 fold enrichment (6-mer frequency, TF over GST control)"
same,binding signal,ELF5,"1.53 fold enrichment (6-mer frequency, TF over GST control)"
same,binding signal,ETV3,"1.49 fold enrichment (6-mer frequency, TF over GST control)"
same,binding signal,ETV6,"1.43 fold enrichment (6-mer frequency, TF over GST control)"

# Source: publication PMC7862700, “An all-to-all approach to the identification of sequence-specific readers for epigenetic DNA modifications on cytosine”
